Test results published in the supplement of paper PMC11732987, “Enantioselective OTUD7B fragment discovery through chemoproteomics screening and high-throughput optimisation” (Communications Chemistry, 2025).

What was measured:
Assay in all cases: log2 ratio of Biotin-Ahx-Ub-VS probe labelling (fragment/DMSO); higher = less target engagement (more negative = stronger competition), active = hit call of the paper (q ≤ 0.05, log2 ratio ≤ -1)
Conditions in all cases: compound concentration: 200 uM; treatment time: 3 h
USP34 = USP34 (UniProt Q70CQ2)
USP34, sequence (Q70CQ2 whole entry, the tested form may be a part): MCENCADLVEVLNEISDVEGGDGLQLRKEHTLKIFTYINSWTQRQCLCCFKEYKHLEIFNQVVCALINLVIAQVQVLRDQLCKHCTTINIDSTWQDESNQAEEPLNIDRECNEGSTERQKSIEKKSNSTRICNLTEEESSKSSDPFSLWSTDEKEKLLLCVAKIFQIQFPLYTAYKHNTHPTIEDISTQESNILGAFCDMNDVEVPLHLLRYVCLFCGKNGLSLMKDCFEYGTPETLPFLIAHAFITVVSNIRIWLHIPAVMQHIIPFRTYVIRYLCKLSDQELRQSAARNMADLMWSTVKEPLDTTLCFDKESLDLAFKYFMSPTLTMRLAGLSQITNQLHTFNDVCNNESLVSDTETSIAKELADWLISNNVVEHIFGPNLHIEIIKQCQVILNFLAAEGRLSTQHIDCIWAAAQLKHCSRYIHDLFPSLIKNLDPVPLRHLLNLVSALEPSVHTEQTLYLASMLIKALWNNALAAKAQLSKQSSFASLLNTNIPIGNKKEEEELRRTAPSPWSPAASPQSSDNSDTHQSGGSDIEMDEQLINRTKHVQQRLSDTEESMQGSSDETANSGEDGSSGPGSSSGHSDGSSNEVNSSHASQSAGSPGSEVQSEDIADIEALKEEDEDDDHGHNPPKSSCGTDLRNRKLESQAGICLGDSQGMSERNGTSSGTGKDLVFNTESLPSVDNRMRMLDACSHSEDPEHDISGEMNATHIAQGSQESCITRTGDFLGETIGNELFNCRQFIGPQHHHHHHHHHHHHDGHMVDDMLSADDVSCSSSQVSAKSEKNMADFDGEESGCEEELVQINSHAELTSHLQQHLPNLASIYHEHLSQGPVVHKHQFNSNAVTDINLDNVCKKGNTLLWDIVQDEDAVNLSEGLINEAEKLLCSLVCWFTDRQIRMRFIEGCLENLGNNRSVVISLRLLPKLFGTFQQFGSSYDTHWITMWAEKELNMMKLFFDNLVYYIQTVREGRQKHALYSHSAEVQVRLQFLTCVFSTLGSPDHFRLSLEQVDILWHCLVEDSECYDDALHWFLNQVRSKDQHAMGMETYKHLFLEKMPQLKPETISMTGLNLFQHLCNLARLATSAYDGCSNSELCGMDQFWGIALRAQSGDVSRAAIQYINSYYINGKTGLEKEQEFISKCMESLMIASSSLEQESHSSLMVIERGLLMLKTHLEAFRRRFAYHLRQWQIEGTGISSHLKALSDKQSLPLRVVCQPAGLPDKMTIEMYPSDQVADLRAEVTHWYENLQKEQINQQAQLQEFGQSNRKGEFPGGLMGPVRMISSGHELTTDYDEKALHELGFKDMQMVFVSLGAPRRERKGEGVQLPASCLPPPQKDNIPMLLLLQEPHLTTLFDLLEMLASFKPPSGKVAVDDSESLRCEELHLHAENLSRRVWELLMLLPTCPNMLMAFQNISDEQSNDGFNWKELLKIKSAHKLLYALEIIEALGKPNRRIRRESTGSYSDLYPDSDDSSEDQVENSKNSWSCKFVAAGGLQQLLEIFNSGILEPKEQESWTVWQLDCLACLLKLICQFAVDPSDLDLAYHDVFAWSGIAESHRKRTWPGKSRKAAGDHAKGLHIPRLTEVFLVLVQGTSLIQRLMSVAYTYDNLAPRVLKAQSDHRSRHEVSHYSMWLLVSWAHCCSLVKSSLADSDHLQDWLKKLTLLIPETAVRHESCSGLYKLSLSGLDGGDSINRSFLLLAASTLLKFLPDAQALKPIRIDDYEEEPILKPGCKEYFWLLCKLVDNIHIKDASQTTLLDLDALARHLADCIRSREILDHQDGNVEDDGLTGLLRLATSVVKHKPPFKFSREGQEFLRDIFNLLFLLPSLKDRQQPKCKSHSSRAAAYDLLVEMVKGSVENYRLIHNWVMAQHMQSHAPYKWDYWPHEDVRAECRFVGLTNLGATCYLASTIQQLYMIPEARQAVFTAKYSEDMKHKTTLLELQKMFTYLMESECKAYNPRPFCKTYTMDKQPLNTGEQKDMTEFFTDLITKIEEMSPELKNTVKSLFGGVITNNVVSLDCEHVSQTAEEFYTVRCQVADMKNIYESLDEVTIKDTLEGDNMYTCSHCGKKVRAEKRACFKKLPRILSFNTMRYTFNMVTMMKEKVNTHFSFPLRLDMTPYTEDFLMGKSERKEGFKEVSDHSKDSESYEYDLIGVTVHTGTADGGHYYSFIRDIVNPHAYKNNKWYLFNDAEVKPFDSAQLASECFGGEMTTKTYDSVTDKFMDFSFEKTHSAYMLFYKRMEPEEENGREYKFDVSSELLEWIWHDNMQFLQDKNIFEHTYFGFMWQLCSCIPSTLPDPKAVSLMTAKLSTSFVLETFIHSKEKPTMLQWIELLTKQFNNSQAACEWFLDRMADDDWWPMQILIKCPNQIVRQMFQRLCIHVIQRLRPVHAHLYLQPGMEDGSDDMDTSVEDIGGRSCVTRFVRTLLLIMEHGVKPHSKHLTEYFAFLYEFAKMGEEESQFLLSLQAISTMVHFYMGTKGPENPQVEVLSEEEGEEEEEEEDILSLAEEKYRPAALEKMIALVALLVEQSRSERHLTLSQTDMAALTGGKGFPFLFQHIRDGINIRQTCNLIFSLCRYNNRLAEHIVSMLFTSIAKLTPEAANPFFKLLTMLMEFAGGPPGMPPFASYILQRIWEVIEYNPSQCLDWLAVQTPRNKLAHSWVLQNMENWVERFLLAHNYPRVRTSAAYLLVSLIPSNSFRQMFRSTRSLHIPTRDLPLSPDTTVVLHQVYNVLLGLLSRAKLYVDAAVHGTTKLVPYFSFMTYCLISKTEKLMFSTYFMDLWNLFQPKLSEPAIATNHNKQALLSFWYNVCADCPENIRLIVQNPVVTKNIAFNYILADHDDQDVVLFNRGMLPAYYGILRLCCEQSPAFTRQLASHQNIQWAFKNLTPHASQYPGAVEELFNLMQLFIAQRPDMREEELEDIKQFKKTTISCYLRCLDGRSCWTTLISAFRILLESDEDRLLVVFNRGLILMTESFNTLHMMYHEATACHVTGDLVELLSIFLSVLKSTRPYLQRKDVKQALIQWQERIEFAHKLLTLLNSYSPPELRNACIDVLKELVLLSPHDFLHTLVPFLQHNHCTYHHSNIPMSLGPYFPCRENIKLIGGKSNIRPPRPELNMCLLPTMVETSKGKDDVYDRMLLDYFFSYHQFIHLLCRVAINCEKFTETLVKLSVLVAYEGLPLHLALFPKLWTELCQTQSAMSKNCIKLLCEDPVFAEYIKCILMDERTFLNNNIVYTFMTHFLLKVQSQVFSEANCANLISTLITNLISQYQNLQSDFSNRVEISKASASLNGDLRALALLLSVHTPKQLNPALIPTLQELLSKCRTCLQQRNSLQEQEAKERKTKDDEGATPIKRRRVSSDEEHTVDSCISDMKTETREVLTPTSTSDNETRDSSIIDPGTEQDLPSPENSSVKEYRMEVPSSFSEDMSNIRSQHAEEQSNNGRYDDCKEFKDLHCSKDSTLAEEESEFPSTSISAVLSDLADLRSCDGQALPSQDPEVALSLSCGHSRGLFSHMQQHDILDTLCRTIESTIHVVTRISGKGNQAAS
How it was run: (§1)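 In triplicate, 495 µg of HEK293T lysate per sample was incubated with fragment at 200 µM or vehicle for 3 h. Biotin-Ahx-Ub-VS was then added to 0.5 µM final for 1 h, and labelled DUBs were captured with NeutrAvidin, digested with LysC and trypsin, and measured by diaPASEF LC-MS/MS. Data are average log2 fragment/vehicle ratios by unpaired t-test from global-median-normalised Spectronaut label-free quantities, restricted to proteins with ≥2 unique peptides.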

USP36 = molecular target: T1, USP36 (UniProt Q9P275)
T1 sequence (whole entry): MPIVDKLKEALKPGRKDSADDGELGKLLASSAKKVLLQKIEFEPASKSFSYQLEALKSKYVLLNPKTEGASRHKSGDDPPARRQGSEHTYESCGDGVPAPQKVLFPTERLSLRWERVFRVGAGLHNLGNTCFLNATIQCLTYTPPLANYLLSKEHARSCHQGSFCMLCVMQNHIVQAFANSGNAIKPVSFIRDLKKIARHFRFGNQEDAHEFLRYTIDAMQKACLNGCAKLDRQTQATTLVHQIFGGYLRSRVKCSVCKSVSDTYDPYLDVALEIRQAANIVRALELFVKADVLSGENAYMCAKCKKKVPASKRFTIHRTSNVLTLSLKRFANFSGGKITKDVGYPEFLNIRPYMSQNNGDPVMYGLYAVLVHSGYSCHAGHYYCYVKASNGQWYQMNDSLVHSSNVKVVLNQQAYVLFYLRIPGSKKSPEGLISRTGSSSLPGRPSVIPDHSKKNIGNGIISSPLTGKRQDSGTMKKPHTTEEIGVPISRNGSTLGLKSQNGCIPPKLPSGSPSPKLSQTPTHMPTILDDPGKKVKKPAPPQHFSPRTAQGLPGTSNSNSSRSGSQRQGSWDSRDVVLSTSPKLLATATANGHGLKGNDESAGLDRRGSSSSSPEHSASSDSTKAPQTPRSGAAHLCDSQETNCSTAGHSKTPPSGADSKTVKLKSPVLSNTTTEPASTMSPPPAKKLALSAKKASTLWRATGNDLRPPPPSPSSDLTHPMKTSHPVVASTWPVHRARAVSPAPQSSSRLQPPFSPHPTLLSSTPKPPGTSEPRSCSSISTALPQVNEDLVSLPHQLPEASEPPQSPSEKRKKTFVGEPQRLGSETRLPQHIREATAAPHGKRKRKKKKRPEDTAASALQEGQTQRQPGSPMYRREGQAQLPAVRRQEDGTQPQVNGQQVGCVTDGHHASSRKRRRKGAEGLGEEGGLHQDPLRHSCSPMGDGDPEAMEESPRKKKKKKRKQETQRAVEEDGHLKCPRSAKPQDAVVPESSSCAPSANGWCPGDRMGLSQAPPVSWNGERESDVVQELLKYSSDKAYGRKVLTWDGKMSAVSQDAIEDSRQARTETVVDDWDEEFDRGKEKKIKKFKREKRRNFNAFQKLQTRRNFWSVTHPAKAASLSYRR
How it was run: as §1

USP38 = molecular target: T2, USP38 (UniProt Q8NB14)
T2 sequence (whole entry): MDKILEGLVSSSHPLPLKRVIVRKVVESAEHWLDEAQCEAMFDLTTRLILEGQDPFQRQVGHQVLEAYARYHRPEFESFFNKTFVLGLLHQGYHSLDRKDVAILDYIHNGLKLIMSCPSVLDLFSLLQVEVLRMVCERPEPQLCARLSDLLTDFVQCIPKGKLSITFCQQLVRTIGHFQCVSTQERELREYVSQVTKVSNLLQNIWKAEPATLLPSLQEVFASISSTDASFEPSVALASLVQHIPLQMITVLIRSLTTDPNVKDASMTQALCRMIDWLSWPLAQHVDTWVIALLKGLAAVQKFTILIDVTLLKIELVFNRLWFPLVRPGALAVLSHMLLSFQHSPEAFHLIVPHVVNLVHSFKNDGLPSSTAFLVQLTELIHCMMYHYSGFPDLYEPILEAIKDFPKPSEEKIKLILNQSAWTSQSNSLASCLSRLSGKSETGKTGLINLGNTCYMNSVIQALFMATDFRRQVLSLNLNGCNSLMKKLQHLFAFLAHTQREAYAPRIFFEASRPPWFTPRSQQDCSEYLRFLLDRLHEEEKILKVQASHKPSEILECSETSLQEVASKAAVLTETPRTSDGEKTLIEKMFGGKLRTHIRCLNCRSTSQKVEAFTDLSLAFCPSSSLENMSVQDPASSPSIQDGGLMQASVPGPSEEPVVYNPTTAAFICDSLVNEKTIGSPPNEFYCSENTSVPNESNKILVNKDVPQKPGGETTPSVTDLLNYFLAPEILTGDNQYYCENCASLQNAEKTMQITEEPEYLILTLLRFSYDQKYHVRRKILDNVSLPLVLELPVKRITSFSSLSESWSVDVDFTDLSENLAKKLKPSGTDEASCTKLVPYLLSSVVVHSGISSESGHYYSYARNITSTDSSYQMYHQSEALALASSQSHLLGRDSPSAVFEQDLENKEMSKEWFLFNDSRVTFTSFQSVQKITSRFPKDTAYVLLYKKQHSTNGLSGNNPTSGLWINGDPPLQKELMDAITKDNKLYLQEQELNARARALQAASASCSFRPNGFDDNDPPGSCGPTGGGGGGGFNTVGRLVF
How it was run: as §1

USP39 = molecular target: T3, USP39 (UniProt Q53GS9)
T3 sequence (whole entry): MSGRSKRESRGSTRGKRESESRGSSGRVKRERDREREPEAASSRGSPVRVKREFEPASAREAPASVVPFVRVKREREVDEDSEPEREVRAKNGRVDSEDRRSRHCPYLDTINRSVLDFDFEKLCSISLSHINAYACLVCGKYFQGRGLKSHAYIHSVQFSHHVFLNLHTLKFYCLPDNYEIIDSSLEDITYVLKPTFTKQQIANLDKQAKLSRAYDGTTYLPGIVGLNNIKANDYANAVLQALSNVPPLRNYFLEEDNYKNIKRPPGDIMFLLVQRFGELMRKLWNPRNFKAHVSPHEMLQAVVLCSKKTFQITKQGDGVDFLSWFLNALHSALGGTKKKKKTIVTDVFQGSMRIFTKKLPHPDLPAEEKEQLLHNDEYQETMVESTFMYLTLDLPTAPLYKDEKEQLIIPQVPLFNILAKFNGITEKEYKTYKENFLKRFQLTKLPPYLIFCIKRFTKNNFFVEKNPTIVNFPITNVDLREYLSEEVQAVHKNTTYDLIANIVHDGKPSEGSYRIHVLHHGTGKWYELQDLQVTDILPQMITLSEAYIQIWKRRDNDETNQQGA
How it was run: as §1

USP4 = molecular target: T4, USP4 (UniProt Q13107)
T4 sequence (whole entry): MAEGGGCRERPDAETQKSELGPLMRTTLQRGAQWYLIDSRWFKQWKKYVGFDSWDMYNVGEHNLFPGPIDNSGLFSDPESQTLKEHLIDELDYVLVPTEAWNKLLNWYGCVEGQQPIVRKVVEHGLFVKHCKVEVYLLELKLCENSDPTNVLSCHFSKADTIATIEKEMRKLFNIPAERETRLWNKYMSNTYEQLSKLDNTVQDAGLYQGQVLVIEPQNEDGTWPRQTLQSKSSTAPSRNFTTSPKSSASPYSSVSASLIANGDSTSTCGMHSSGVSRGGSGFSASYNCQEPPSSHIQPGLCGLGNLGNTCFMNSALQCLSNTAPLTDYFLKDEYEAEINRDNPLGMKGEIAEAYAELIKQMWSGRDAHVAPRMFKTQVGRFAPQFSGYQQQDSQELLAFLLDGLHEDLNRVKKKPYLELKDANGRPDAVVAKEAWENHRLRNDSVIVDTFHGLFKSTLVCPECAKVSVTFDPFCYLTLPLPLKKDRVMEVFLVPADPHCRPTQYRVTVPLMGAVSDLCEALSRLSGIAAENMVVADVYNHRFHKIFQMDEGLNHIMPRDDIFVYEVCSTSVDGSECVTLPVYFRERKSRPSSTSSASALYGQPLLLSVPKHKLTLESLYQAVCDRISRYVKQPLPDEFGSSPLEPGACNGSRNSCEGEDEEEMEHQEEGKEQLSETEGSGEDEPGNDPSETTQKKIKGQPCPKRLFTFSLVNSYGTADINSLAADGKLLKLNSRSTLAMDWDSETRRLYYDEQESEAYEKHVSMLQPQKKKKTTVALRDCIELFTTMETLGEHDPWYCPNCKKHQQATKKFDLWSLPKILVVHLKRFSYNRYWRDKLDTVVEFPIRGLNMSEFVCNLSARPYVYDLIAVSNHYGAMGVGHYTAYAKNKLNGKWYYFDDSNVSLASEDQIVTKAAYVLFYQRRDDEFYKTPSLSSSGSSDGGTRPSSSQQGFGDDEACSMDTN
How it was run: as §1

Measured: log2 ratio of Biotin-Ahx-Ub-VS probe labelling

Cc1ccc(N(C(=O)CCl)C2C=CS(=O)(=O)C2)cc1 (stereo not given)
inactive: USP34 -0.0862 | USP36 -0.145 | USP38 0.105 | USP39 0.107 | USP4 0.0944
